Measurements as given in the supplement of paper PMC9950053.
Structures can show the parent of a compound that is named as a salt.

system: Danio rerio larvae (5 dpf); experiment: startle (activity period 16 minus period 15, 20-s interval sound) minus DMSO control (percentage points); higher = stronger startle response than DMSO larvae; conditions: 10 µM; exposure time: 3 h pre-incubation + 3 h imaging
Method: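 Wild-type 5 dpf zebrafish larvae (n=48 per drug, 96-well plates, 28.5 °C) were exposed to Tocris FDA-approved library compounds at 10 µM (0.1% DMSO) for 3 h before and 3 h during imaging. Images were taken every 6 s during visual (moving coloured lines) and acoustic stimuli, and larvae were tracked with the DeepLabCut-based Z-LaP Tracker. Each behavioural measure is the treated-group mean minus the DMSO vehicle control mean (n=844), in percentage points. This mapping covers compounds with 4-character plate codes.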

SMILES	startle
Cc1cccc(CN2CCN(C(c3ccccc3)c3ccc(Cl)cc3)CC2)c1 (stereo not given) [Meclizine dihydrochloride]	-7.54
COc1cc2ncnc(Nc3ccc(F)c(Cl)c3)c2cc1OCCCN1CCOCC1 [Iressa]	-1.42
CCCN(CCc1cccs1)[C@H]1CCc2c(O)cccc2C1 [Rotigotine hydrochloride]	-5.79
CCC(C)(C)C(=O)O[C@H]1C[C@@H](C)C=C2C=C[C@H](C)[C@H](CC[C@@H]3C[C@@H](O)CC(=O)O3)[C@H]21 [Simvastatin]	3.93
CCCc1nc(C(C)(C)O)c(C(=O)O)n1Cc1ccc(-c2ccccc2-c2nnn[nH]2)cc1 [Olmesartan]	8.5
CCOC(=O)C1=C(COCCN)NC(C)=C(C(=O)OC)C1c1ccccc1Cl (stereo not given) [Amlodipine besylate]	0.141
CC(C)(C(=O)c1cccnc1)c1cccnc1 [Metyrapone]	-0.289
CCN(CC)CCNC(=O)c1c(C)[nH]c(/C=C2\C(=O)Nc3ccc(F)cc32)c1C [Sunitinib malate]	-2.14
CCOC(=O)C1=C(C)NC(C)=C(C(=O)OC)C1c1cccc(Cl)c1Cl (stereo not given) [Felodipine]	7.93
CC(C)CN(C[C@@H](O)[C@H](Cc1ccccc1)NC(=O)O[C@H]1CO[C@H]2OCC[C@H]21)S(=O)(=O)c1ccc(N)cc1 [Darunavir]	-0.93
CCOC(=O)[C@H](CCc1ccccc1)N[C@@H](C)C(=O)N1[C@H](C(=O)O)C[C@@H]2CCC[C@@H]21 [Ramipril]	-0.503
COc1cc(Nc2c(C#N)cnc3cc(OCCCN4CCN(C)CC4)c(OC)cc23)c(Cl)cc1Cl [Bosutinib]	-0.373
Nc1nc2c(ncn2COCCO)c(=O)[nH]1 [Acyclovir]	-0.609
Cn1nnc2c(C(N)=O)ncn2c1=O [Temozolomide]	2.78
O=C(NCC1CCCCN1)c1cc(OCC(F)(F)F)ccc1OCC(F)(F)F (stereo not given) [Flecainide acetate]	4.84
CNC(=O)c1ccccc1Sc1ccc2c(/C=C/c3ccccn3)n[nH]c2c1 [Axitinib]	-7.2
CCCCNc1cc(C(=O)O)cc(S(N)(=O)=O)c1Oc1ccccc1 [Bumetanide]	3.28
N[C@@H]1[C@H]2CN(c3nc4c(cc3F)c(=O)c(C(=O)O)cn4-c3ccc(F)cc3F)C[C@@H]12 [Trovafloxacin mesylate]	-8.4
NS(=O)(=O)c1cc(C(=O)O)c(NCc2ccco2)cc1Cl [Furosemide]	-3.94
CC(C)(C)NC(=O)[C@@H]1C[C@@H]2CCCC[C@@H]2CN1C[C@@H](O)[C@H](Cc1ccccc1)NC(=O)[C@H](CC(N)=O)NC(=O)c1ccc2ccccc2n1 [Saquinavir mesylate]	0.811

SMILES	startle
COc1cc2nc(N3CCN(C(=O)C4COc5ccccc5O4)CC3)nc(N)c2cc1OC (stereo not given) [Doxazosin mesylate]	6.47
Brc1c(NC2=NCCN2)ccc2nccnc12	-5.57
OCCN(CCO)c1nc(N2CCCCC2)c2nc(N(CCO)CCO)nc(N3CCCCC3)c2n1 [Dipyridamole]	7.7
Nc1ncn([C@H]2C[C@H](O)[C@@H](CO)O2)c(=O)n1 [Decitabine]	-1.27
CC(C)Nc1cccnc1N1CCN(C(=O)c2cc3cc(NS(C)(=O)=O)ccc3[nH]2)CC1 [Delavirdine mesylate]	-4.71
Cc1c(-c2ccc(O)cc2)n(Cc2ccc(OCCN3CCCCCC3)cc2)c2ccc(O)cc12 [Bazedoxifene acetate]	-3.07
CC(=O)S[C@@H]1CC2=CC(=O)CC[C@]2(C)[C@H]2CC[C@@]3(C)[C@@H](CC[C@@]34CCC(=O)O4)[C@H]12 [Spironolactone]	2.27
C[C@]12CC[C@@H]3c4ccc(O)cc4C[C@@H](CCCCCCCCC[S+]([O-])CCCC(F)(F)C(F)(F)F)[C@H]3[C@@H]1CC[C@@H]2O (stereo not given in full)	-0.0663
CCOC(=O)[C@H](CCc1ccccc1)N[C@H]1CCc2ccccc2N(CC(=O)O)C1=O [Benazepril hydrochloride]	-0.0488
CCCCc1nc(Cl)c(CO)n1Cc1ccc(-c2ccccc2-c2nnn[nH]2)cc1 [Losartan potassium]	-0.225
CC(=O)Oc1ccccc1C(=O)O [Aspirin]	-4
COC(c1ccccc1)(c1ccccc1)[C@H](Oc1nc(C)cc(C)n1)C(=O)O [Ambrisentan]	6.56
O=c1[nH]c(=O)n([C@H]2C[C@H](O)[C@@H](CO)O2)cc1C(F)(F)F [Trifluorothymidine]	1.59
CCc1c2c(nc3ccc(OC(=O)N4CCC(N5CCCCC5)CC4)cc13)-c1cc3c(c(=O)n1C2)COC(=O)[C@]3(O)CC	0.964
C[C@]12CCC(=O)C=C1CC[C@@H]1[C@@H]2[C@@H](O)C[C@@]2(C)[C@H]1CC[C@]2(O)C(=O)CO [Hydrocortisone]	0.463
CN(C)CCc1c[nH]c2ccc(Cn3cncn3)cc12 [Rizatriptan benzoate]	4.04
NC(=O)c1ncn([C@@H]2O[C@H](CO)[C@@H](O)[C@H]2O)n1 [Ribavirin]	2.04
C=C1[C@H](CO)[C@@H](O)C[C@@H]1n1cnc2c(=O)[nH]c(N)nc21 [Entecavir]	3.99
OC(CNCC(O)C1CCc2cc(F)ccc2O1)C1CCc2cc(F)ccc2O1 (stereo not given) [Nebivolol hydrochloride]	-4.81
OCCOCCN1CCN(C2=Nc3ccccc3Sc3ccccc32)CC1 [Quetiapine hemifumarate]	-0.888
